Values without a mark were called inactive. Calls of active or inactive are those of the source. Calls follow the shape of the dose curve; as a rule, active = well fitted activation curve with a large enough effect in the repeat runs; inconclusive = weak or mixed curves; inactive = flat fitted curve, though single readings scatter.
% is scaled to controls: 0 for no effect and ±100 for the full control effect.

The nature of this test: Caspase-3/7 induction in CHO-K1 cells by small molecules, qHTS assay (AID 1346980). Also: nearly all actives have a fitted effect of over 15% in size. To be noted: CHO-K1 caspase-3/7 induction, Caspase-Glo luminescence, 17 h; series mostly up to 92.4 µM. From the text:
National Center for Advancing Translational Sciences [NCATS]
NIH Chemical Genomics Center [NCGC]
U.S. Environmental Protection Agency [EPA]
National Institutes of Environmental Health Sciences [NIEHS]
National Toxicology Program [NTP]
Apoptosis is a process of programmed cell death and plays a central role in the development of multicellular organisms. It is a highly regulated process and induces cell death by activating caspases, which are the members of cysteine aspartic acid-specific protease (caspase) family. Caspases involved in apoptosis are classified by their mechanism of action as initiator caspases (caspase-2, -8, -9 and -10) and executioner caspases (caspase-3, -6, and -7). Inhibition of apoptosis results in number of cancers, autoimmune diseases, inflammatory diseases and viral infection. To identify small molecule compounds that induce apoptosis, a homogeneous, luminescent Caspase-Glo 3/7 assay was used. Wild type CHO-K1 cells were used to screen Tox21 libraries for identifying caspase-3/7 activity inducers.
CHO-K1 cells were dispensed at 1,500 per well in 5uL of culture medium into white solid bottom 1536-well plates (Corning Life Sciences, Corning, NY) using a Multidrop Combi (Thermo Scientific, Waltham, MA) dispenser. The assay plates were incubated at 37 C and 5% CO2 for 5hr, and then 23nL of compounds dissolved in DMSO and positive control were transferred using a Pintool station (Wako, San Diego, CA). The assay plates were incubated at 37C and 5% CO2 for 17hr. For caspase-3/7 activity read, 4uL of Caspase-Glo 3/7 reagent (Promega Corporation, Madison, WI) was added to each well of the assay plates using Flying Reagent Dispenser (FRD, Aurora Discovery, San Diego, CA) and incubated the assay plates at room temperature for 30min. The luminescence signal was quantified using a ViewLux plate reader (Perkin Elmer, Shelton, CT).
(In general: In qHTS, concentration-response curves come from the screen itself.)
On to `COC(=O)/C=C(/C)N`, for which the result was inactive. Still for that read-out and setting: the entry for `CN1CCN(N)CC1` is “inactive”. Still for that read-out and setting: as for `ICCc1ccccc1`, the entry is “inactive”; as for `CN(CCCN1c2ccccc2CCc2ccccc21)CC(=O)c1ccc(Cl)cc1`, “inactive”; as for `Cc1onc(-c2ccccc2)c1C(=O)Cl`, “inactive”. The same measure, in the same setting: the entry for `CNCCC(Oc1ccccc1OC)c1ccccc1` (stereo not given) is “inactive”; for `O=c1[nH]cnc2c1ncn2[C@@H]1O[C@H](CO)[C@@H](O)[C@H]1O` it is “inactive”; for `CC(C)CCCCCCc1ccc(OCCOCCO)cc1` it is “inactive”. As to `OCCN1CCN(CCO)CC1`, the call was inactive. In the case of `COC(=O)c1ccc2cc(C(=O)OC)ccc2c1`, the caspase-3/7 activation is -2.42% [at 19 µM].

As for `O=S(=O)(O)C(F)(F)F`, the result was inactive. `CC/C=C\CCOC(=O)CCCCC`: the molecule was classed as inactive. The same measure, in the same setting: as for `CCN(CC)CCNC(=O)COc1ccc(Cl)cc1`, the entry is “inactive”; as for `CCN(CC)C(=O)N(CC)CC`, “inactive”. On the same count and under the same terms, the entry for `CC1CN(c2ccccc2)NC1=O` (stereo not given) is “inactive”; for `CCCCC(=O)O[C@]1(C(=O)CO)[C@H](C)C[C@H]2[C@@H]3CCC4=CC(=O)C=C[C@]4(C)[C@@]3(F)[C@@H](O)C[C@@]21C` it is “inactive”; for `CC1=C2[C@H](/C=C(\C)C(=O)O)CC[C@@H](C)[C@H]2CC1` it is “inactive”.

Regarding `C[C@@H](N)C(=O)O`, the molecule was called inactive. Same read-out and setting: as for `Cc1ccc([N+](=O)[O-])cc1Cl`, the entry is “inactive”. Same read-out and setting: as for `FC(F)(F)c1ccccc1`, the entry is “inactive”; as for `CC(C)NC[C@@H](O)COc1cccc2ccccc12`, “inactive”; as for `CCCCC(CC)COC(=O)COc1cc(Cl)c(Cl)cc1Cl` (stereo not given), “inactive”. Still for that read-out and setting: the entry for `COc1cc2c(cc1N)oc1ccccc12` is “inactive”; for `COc1ccc(S(=O)(=O)Nc2nnc(CC(C)C)s2)cc1` it is “inactive”. On to `NC(=O)NS(=O)(=O)c1ccc(Cl)cc1`, for which the molecule was classed as inactive.

For `C[C@]12C(=O)OC(=O)[C@H]1[C@H]1C=C[C@@H]2C1`, the call was inactive. Still for that read-out and setting: the entry for `OCCN(CCO)c1ccccc1` is “inactive”; for `O=C1CCN(c2ccccc2)N1` it is “inactive”. Consider `CC(Oc1c(Cl)cccc1Cl)C1=NCCN1` (stereo not given), for which the call was inactive.

For `C1CSCCS1`, the outcome was inactive. Take `CN(C)C(=O)NC1(c2ccccc2)CCN(CCC[C@]2(c3ccc(Cl)c(Cl)c3)CCCN(C(=O)c3ccccc3)C2)CC1`: the caspase-3/7 activation is -0.059% [at 19 µM]. Regarding `CCC(=O)O[C@]1(C(=O)SCF)[C@H](C)C[C@H]2[C@@H]3C[C@H](F)C4=CC(=O)C=C[C@]4(C)[C@@]3(F)[C@@H](O)C[C@@]21C`, the call was inactive. Still for that read-out and setting: the entry for `C[C@]12CCC(=O)C=C1CC[C@@H]1[C@@H]2CC[C@@]2(C)[C@H]1CC[C@]2(O)C(=O)CO` is “inactive”; for `CO[C@@]1(NC(=O)CSCC#N)C(=O)N2C(C(=O)O)=C(CSc3nnnn3C)CS[C@@H]21` it is “inactive”; for `CS(=O)(=O)c1ccc([C@@H](O)[C@@H](CF)NC(=O)C(Cl)Cl)cc1` it is “inactive”. For the molecule `CCC(=O)c1ccc2c(c1)N(CCCN(C)C)c1ccccc1S2`, the call was inactive. Still for that read-out and setting: as for `O=C(O)c1cccc(Cl)c1Cl`, the entry is “inactive”; as for `CCOC(=O)[C@H](CCc1ccccc1)N[C@@H](C)C(=O)N1Cc2cc(OC)c(OC)cc2C[C@H]1C(=O)O`, “inactive”; as for `CCCCCCCCCCCCOCCOS(=O)(=O)O`, “inactive”.

As to `CCCCCCCOC(=O)CCC`, the molecule was classed as inactive.

Source of the values: PubChem BioAssay (Tox21).
